Test results as given in PubChem BioAssay (NCI).
Where “and” joins values, the source holds several entries; their conditions need not be identical. Equal entries are not always repeated. This is part of a sample that, as a whole, favours compounds with a hit. Of some 83,000 tested, about 20% had one in any assay.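 Growth was measured after 48 h exposure to one concentration of compound in 96-well plates. Values under 10 count as active.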 Calls of active or inactive are those of the source.

Tested on: HL-60(TB) leukemia
Assay: NCI-60 one-dose screen, 48 h (100 = growth as untreated, 0 = no growth, -100 = all killed)
Settings: 10 µM unless noted

Compound	growth
O=C1/C(=C/c2cccc3c2OCO3)Cc2c(F)cc(Br)cc21	97.8% (inactive)
COc1ccc(N2N=C(c3ccc4c(c3)OCO4)CC2c2cccc(NC(=O)CCNS(=O)(=O)c3ccc(Cl)cc3)c2)cc1 (stereo not given)	34.4% (inactive)
S=C(NCCc1ccccc1)Nc1ccc(OCc2nc3ccccc3[nH]2)cc1	100% (inactive)
COc1ccc(C(=O)/C=C/c2ccc(OCc3ccccc3)c(OC)c2)cc1OC	5.55% (active)
CCCn1c(=O)c2[nH]c(-c3ccc(OCc4nc5ccc(F)cc5[nH]4)cc3)nc2n(CCC)c1=O	38.2% (inactive)
O=c1c2ccccc2nc(COc2ccccc2)n1/N=C/c1ccc(N2CCOCC2)cc1	100% (inactive)
CN1CCc2c(sc3ncnc(N/N=C/c4cn(-c5ccccc5)nc4-c4ccc(Cl)cc4)c23)C1	-12.4% (active)
S=C(NCCc1ccccc1)Nc1ccc(OCc2nc3ccc(Cl)cc3[nH]2)cc1	11.6% (inactive)
N#Cc1c(-c2cccc(O)c2O)cc(-c2ccc3ccccc3c2)[nH]c1=O	56.6% (inactive)
Cc1ccc(C(=O)Nc2cc(-n3ccnc3)cc(C(F)(F)F)c2)cc1-n1cc(-c2cnc3cccnn23)nn1	50.5% (inactive)
COc1ccc2[nH]cc(-c3cc(N)n4nc(-c5cn(C)c6ccccc56)cc4n3)c2c1	-40.7% (active)
CN1CCN(Cc2ccc(NC(=O)c3cncc(C#Cc4cnc5ccc(N[C@@H]6CCOC6)nn45)c3)cc2C(F)(F)F)CC1	-57.9% (active)
CC(C)(C)c1cc(/C=C2\S/C(=N/c3ncn[nH]3)NC2=O)cc(C(C)(C)C)c1O	6.76% (active)
COc1cc(Nc2nc(O)c(/C=C3\C=Nc4ccccc43)s2)cc(OC)c1OC	-16% (active)
Cc1cccc(NCC(=O)N2CCN(c3ncnc4c3cnn4-c3ccccc3)CC2)c1	60.2% (inactive)
CC1(C)CC[C@]2(C(=O)O)CC[C@]3(C)C(=CCC4[C@@]5(C)C[C@@H](O)[C@@H]6OC(c7cccc(F)c7)OC[C@@]6(C)C5CC[C@]43C)C2C1 (stereo not given in full)	9.5% (active)
COc1ccccc1C(=O)NN1C(=O)/C(=C/C2=Cc3ccccc3OC2)SC1=S	97.2% (inactive)
COc1ccc(-c2ccc(/C=N/NC(=O)c3[nH]c4ccc(Br)cc4c3-c3ccccc3)o2)cc1	6.17% (active)
O=C(N=Nc1c(O)[nH]c2ccc(Cl)cc12)c1ccc2nc(-c3ccc(Cl)cc3)[nH]c2c1	45.2% (inactive)
C=C1CC[C@@H]2[C@]3(C)COC(c4cn[nH]c4-c4ccc(Br)cc4)O[C@@H]3CC[C@@]2(C)[C@@H]1C/C=C1/C(=O)OCC1O (stereo not given in full)	-8.14% (active)
CC1(C)CC[C@]2(C(=O)O)CC[C@]3(C)C(=CCC4[C@@]5(C)C[C@@H](O)[C@@H]6OC(c7ccccc7Br)OC[C@@]6(C)C5CC[C@]43C)C2C1 (stereo not given in full)	4.07% (active)
COC(=O)c1c(C(=O)OC)c2ccc3c4ccccc4ccc3n2c1C(=O)C(C)Br (stereo not given)	39% (inactive)
COc1ccc2c(c1)C(Sc1ccc(Cl)cc1)c1c(nc(N)c(C#N)c1N)O2 (stereo not given)	44.8% (inactive)
O=C(N/N=C/c1ccoc1)c1[nH]c2ccc(Br)cc2c1-c1ccccc1	-27.3% (active)
N#Cc1ccc(C(=O)NNC(=O)CSc2nc3sc4c(c3c(=O)n2-c2ccc(Cl)cc2)CCCC4)cc1	67.2% (inactive)

Compound	growth
COc1ccc(/C=C2\C(=N)N=C(SCc3nc4ccccc4[nH]3)NC2=O)cc1	103% (inactive)
CC(=O)Nc1ccc(-c2cn(-c3cccc(C(=O)Nc4cccc(OC(F)(F)F)c4)c3)nn2)cn1	95.1% (inactive)
CCOC(=O)c1ccc(NC(=S)NC(=O)c2cccc(NC(=O)c3ccc(C)cc3)c2)cc1	102% (inactive)
COc1cc2c3c(n(CCCN4CCOCC4)c(=O)c2cc1OC)-c1nc2c(cc1C3=O)OCO2	65.2% (inactive)
CCCn1c(=O)c2[nH]c(-c3ccc(OCc4nc5ccc(C(F)(F)F)cc5[nH]4)cc3)nc2n(CCC)c1=O	55.9% (inactive)
CC1(c2cc3cc(Br)ccc3oc2=O)NC(=O)c2c(/C=C/C(=O)OC3CC4CCC3(C)C4(C)C)cccc2N1 (stereo not given)	48.9% (inactive)
CCCn1c(=O)c2[nH]c(-c3ccc(OCc4nc5ccccc5[nH]4)cc3)nc2n(CCC)c1=O	85.3% (inactive)
O=C1Nc2ccc(F)cc2/C1=C/c1cccc(OCc2ccccn2)c1	7.92% (active)
C=C1CC[C@@H]2[C@]3(C)COC(c4cn[nH]c4-c4ccc(C)cc4)O[C@@H]3CC[C@@]2(C)[C@@H]1C/C=C1/C(=O)OCC1O (stereo not given in full)	7.26% (active)
O=C(N/N=C/c1c[nH]c2ccccc12)Nc1ccc(F)c(Cl)c1	15.9% (inactive)
O=C(CCl)Nc1ccc(C(=O)/C=C/c2cc3ccccc3nc2Cl)cc1	-17.4% (active) and 30.5% (inactive)
COc1cccc(C(=O)CSc2nc(-c3ccc(OCc4ccccc4)c(OC)c3)c(C#N)c(=O)[nH]2)c1	97.2% (inactive)
C#CCOc1cc(N(CC)CC)ccc1C(C(=O)NC(C)(C)C)N(C(=O)C1CCc2cc(F)ccc2O1)c1ccc(F)c(Cl)c1 (stereo not given)	27.2% (inactive)
Cn1cc(-c2nc(N)nnc2-c2c[nH]c3ccc(Br)cc23)c2cccnc21	5.1% (active)
Cn1cc(-c2cc3nc(-c4c[nH]c5ccc(Cl)cc45)cc(N)n3n2)c2ccccc21	-34.2% (active)
COc1ccccc1/C=C/c1cccc(NC(=S)NCCCCN(C)C)c1	-41.7% (active)
CC1CCc2c(sc3nc(SCC(=O)c4cccc(Br)c4)n(-c4ccccc4)c(=O)c23)C1 (stereo not given)	64.7% (inactive)
O=C1Nc2cc(-c3ccc(NC(=O)c4cccs4)cc3)ccc2/C1=C/c1ccc[nH]1	90.9% (inactive)
O=C(CCN1C(=O)/C(=C/c2ccc(F)cc2)SC1=S)N1CCOCC1	86.4% (inactive)
Nc1nc(Nc2ccccc2)nn1Cc1c(Cl)cccc1Cl	30% (inactive)
CC(=O)Nc1ccc(-n2cnc3ccc(-c4ccc(O)cc4)cc32)cc1	38.2% (inactive)
NS(=O)(=O)c1ccc(NNC(=O)CCC(=O)c2ccccc2)cc1	75.3% (inactive)
COc1cccc2nc(Nc3ccc(F)c(NC(=O)c4ccc(CN5CCN(C)CC5)c(C(F)(F)F)c4)c3)ccc12	-73.1% (active)
COc1ccc(C2=NN(C(C)=O)C(c3ccc(OCc4ccc(Cl)cc4)c(OC)c3)C2)cc1OC (stereo not given)	34.6% (inactive)
Fc1ccc(-c2csc(Nc3cccc(Nc4nc(-c5ccc(F)cc5)cs4)c3)n2)cc1	74.3% (inactive)

Compound	growth
Cn1cc(/C=N/Nc2ccnc3cc(Cl)ccc23)c2ccccc21	-60.3% (active)
O=C(O)c1ccc(-c2ccc(/C=N/NC(=O)c3[nH]c4ccc(Br)cc4c3-c3ccccc3)s2)cc1	-5.49% (active)
O=C(COc1ccc(/C=C2/C(=O)Nc3ccc(Cl)cc32)cc1)Nc1ccc(Br)cc1	10.3% (inactive)
COc1ccc([C@H](C)Nc2nc(Cl)nc3ccccc23)cc1	7.64% (active)
CN(C)c1nc(NCCNS(=O)(=O)c2ccc(C(=O)/C=C/c3ccc(Cl)cc3)cc2)nc(Nc2ccc(F)cc2)n1	-42.7% (active)
COc1ccc2[nH]cc(-c3nc(N)nnc3-c3cn(C)c4ncc(Br)cc34)c2c1	-44.9% (active)
COc1cc2c(c(OC)c1OC)C(=O)CC(c1cccc(NC(=O)c3cc([N+](=O)[O-])ccc3Cl)c1)O2 (stereo not given)	34.1% (inactive)
COc1cc(NC(=O)c2cccc(C3CCc4c(cc(OC)c(OC)c4OC)O3)c2)cc(OC)c1OC (stereo not given)	4.25% (active)
O=C(c1ccc(Cl)cc1)C1[C@H](c2ccccc2Cl)[C@@H](c2ccccc2)NC12C(=O)Nc1ccc(Cl)cc12 (stereo not given in full)	-39.9% (active)
CC(=O)Oc1ccc(/C=C/C(=O)N[C@@H](Cc2ccccc2)C(O)C(=O)NCc2ccccc2)cc1OC(C)=O (stereo not given in full)	79.4% (inactive)
Fc1ccc(/C=C/c2nc3ccccc3n3c(-c4ccc(Cl)cc4)nnc23)cc1	3.61% (active)
CSc1ccccc1NC(=O)c1ccc2nn(/C(C#N)=C/c3ccccn3)nc2c1	-12.8% (active)
O=C(c1ccc(Cl)cc1)c1ccc(OCCCN2CCN(c3ccncc3)CC2)cc1	-3.36% (active)
O/N=C(\CSc1nnc(-c2c[nH]c3ccccc23)n1-c1ccccc1)c1ccc(Br)cc1	-36.3% (active)
COc1ccc(C(=O)/C=C/c2ccc3c(c2)OCCO3)cc1S(N)(=O)=O	95.1% (inactive)
COc1ccc2nc(Cl)c(-c3cc(-c4ccccc4)nc(=S)[nH]3)cc2c1	19.6% (inactive)
CO[C@H]1CSS[C@@H]1Cn1nc(-c2ccc(Oc3ccccc3)cc2)c2c(N)ncnc21	8.96% (active)
COc1cc2c(c(OC)c1OC)C(=O)CC(c1cccc(NC(=O)c3cccc(NC(=O)[C@H](C)NC(=O)OC(C)(C)C)c3)c1)O2 (stereo not given in full)	71.2% (inactive)
Cc1ccc(NC(=O)N/N=C/c2c[nH]c3ccccc23)c(C)c1	1.73% (active)
COc1ccc(C=CC(=O)c2ccc(-n3c(C)nc4c(cnn4-c4ccccc4)c3=O)cc2)cc1	44.7% (inactive)
N#Cc1c(-c2cccnc2)cc(-c2ccc3ccccc3c2)[nH]c1=O	72.6% (inactive)
O=C(O)c1cccc(-c2ccc(/C=N/NC(=O)c3[nH]c4ccc(Br)cc4c3-c3ccccc3)o2)c1	88.5% (inactive)
COc1cc(CNC(=O)/C=C/c2ccc3c(c2)OCO3)ccc1OCc1cn(-c2cccc(C(F)(F)F)c2)nn1	69.7% (inactive)
Nc1nc(Nc2ccc(Cl)cc2)n(Cc2cccc(Br)c2)n1	-14.2% (active)
CN(C)c1nc(NCCNS(=O)(=O)c2ccc(C(=O)/C=C/c3ccccc3)cc2)nc(Nc2ccc(F)cc2)n1	14% (inactive)
